Screening data deposited in PubChem by National Center for Advancing Translational Sciences (NCATS).
HP1b binding inh = HTS for Inhibitors of HP1-beta Chromodomain Interactions with Methylated Histone Tails. Chromobox protein homolog 1 (Homo sapiens), P83916. AlphaScreen HP1-beta / biotin-H3K9me3 peptide binding. Potency, µM (top dose mostly 114 µM), without a hit: top-dose activity change, negative = inhibition, most hits filed as inhibitors. actives 0.56% (n = 390,000); further: nearly all actives have a fitted effect of over 70% in size
Target sequence (P83916 whole entry, looked up): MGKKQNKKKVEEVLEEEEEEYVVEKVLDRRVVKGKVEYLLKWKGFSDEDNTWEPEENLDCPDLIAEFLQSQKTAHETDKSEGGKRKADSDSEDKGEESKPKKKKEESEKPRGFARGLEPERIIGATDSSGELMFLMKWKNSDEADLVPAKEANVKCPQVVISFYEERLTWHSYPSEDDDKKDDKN
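Compound inhibition of the preformed complex between 50 nM HP1-beta and 50 nM biotinylated H3K9me3 peptide was read by AlphaScreen. Buffer was PBS pH 7.4 with 0.01% Tween-20. Incubations ran 30 min at room temperature, with 10 ug/mL donor/acceptor beads.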
Sfp inh = qHTS Assay for Inhibitors of Bacillus subtilis Sfp phosphopantetheinyl transferase (PPTase); Biochemical Sfp PPTase activity, qHTS; actives 3.5% (n = 310,000); 4'-phosphopantetheinyl transferase ffp (Bacillus subtilis), Q9F4F7; AID 1490, 2009; Potency, µM, inactives show largest response in the series, negative = inhibition, hits mostly inhibitors;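 further: the enzyme is Sfp with the accession as filed and its product quenches rhodamine fluorescence; 0% = enzyme reaction without inhibitor and -100% = no enzyme wells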
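Fluorescence-quenching assay: 15 nM Sfp-PPTase preincubated 15 min at room temperature with compound, then 5 uM rhodamine-CoA and 12.5 uM BHQ-2-labelled YbbR peptide added. Fluorescence (ex 525/em 598 nm) read at start and after 30 min; difference gives rate.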
BAZ2B block = qHTS Assay for Inhibitors of BAZ2B; actives 4.4% (n = 360,000); Potency, µM (titrated, usually from 114 µM), without a hit: at the highest dose activity change, negative = inhibition, hits mostly inhibitors; AlphaScreen BAZ2B-H3K14Ac peptide displacement; Bromodomain adjacent to zinc finger domain protein 2B (Homo sapiens), Q9UIF8; further: on the % scale 0 is the no-effect control and ±100 the full control effect; nearly all actives have a fitted effect of over 60% in size
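Multi-concentration screen (max 110 uM) measuring displacement of acetylated histone H3 peptide from BAZ2B by AlphaScreen, using 50 nM protein, 50 nM peptide and 10 ug/mL streptavidin donor plus Ni-chelate acceptor beads.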
JMJD2A Tudor inh = qHTS Assay for Inhibitors of JMJD2A-Tudor Domain; Potency, µM (series often up to 114 µM), inactives show at the top dose activity change, negative = inhibition, usual class: inhibitors; Lysine-specific demethylase 4A (Homo sapiens), O75164; actives 4.4% (n = 390,000); AlphaScreen JMJD2A-Tudor / H3K4me3 peptide binding; further: on the % scale 0 is the no-effect control and ±100 the full control effect; nearly all actives have a fitted effect of over 50% in size
G9a inh = qHTS Assay for Inhibitors of Histone Lysine Methyltransferase G9a; Histone-lysine N-methyltransferase EHMT2 (Homo sapiens), Q96KQ7; G9a H3K9 monomethylation, AlphaScreen, 2 h; Potency, µM (titrated, usually from 102 µM), for the others: at the highest dose activity, negative = inhibition, hits mostly inhibitors; actives 8.8% (n = 350,000); AID 504332, 2011; further: on the % scale 0 is the no-effect control and ±100 the full control effect; nearly all actives have a fitted effect of over 75% in size
Target sequence (Q96KQ7 913-1193 limits assumed): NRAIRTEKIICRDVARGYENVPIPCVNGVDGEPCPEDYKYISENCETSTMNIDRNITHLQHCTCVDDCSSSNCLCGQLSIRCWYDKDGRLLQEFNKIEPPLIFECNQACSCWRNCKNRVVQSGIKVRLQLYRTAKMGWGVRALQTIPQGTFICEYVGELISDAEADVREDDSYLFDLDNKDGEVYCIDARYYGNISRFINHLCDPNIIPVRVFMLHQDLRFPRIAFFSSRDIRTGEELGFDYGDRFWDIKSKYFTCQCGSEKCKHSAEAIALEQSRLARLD
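Signal arises when biotinylated H3K9 peptide, once monomethylated, bridges streptavidin donor and antibody-captured acceptor beads. Enzyme at 20 nM was preincubated 15 min with test compounds; peptide 500 nM and SAM 20 uM then reacted for 2 h.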
Numbers without * were called inactive; ? = inconclusive; · = no result given; [ ] = dose if it differs, or a comment. This is a sample that favours compounds with a hit; in the whole collection about 12% have one here. The call rests on the fitted dose curve; in most records, active means well fitted curve in the direction sought with a large enough effect; inconclusive means small, poorly fitted or top-dose-only effect, or another doubt; inactive means no such curve, though single readings can be large; an effect the other way counts as inactive or inconclusive. Potency means the concentration at half of the fitted maximal effect.

SMILES	HP1b binding inh	Sfp inh	BAZ2B block	JMJD2A Tudor inh	G9a inh
CC(C)CCOc1ccc(C(CC(N)=O)C(=O)O)cc1 (centres undefined)	25%	8%	8%	-6%	-8%
Cc1cc(C(=O)N2CCC(Cc3ccccc3)CC2)no1	25%	8%	1%	-17%	38%
O=[N+]([O-])c1ccc(C=NNc2ccc(S(=O)(=O)O)cc2)cc1	2%[57 µM]	·	·	79µM*	·
COc1ccc(NC(=S)Nn2cnnc2)c(OC)c1	?	18µM*	?	?	5µM*
O=C(O)c1ccc(-c2ccccc2Cl)o1	27%	-7%	-32%	-24%	?
CN(CCCNC(=O)c1cc2c(Cl)nc3ccccc3c2s1)Cc1ccccc1	8%	79µM*	?	?	?
CN(C)c1ccc(C(=O)/C=C/c2ccco2)cc1	-50%	50µM*	50µM*	-30%	13µM*
COC(=O)c1ccc2c(=O)n(-c3ccccc3)c(SCN3C(=O)c4ccccc4C3=O)nc2c1	50%	-8%	-1%	3%	28µM*
CCc1nc2ccccc2c(=O)n1NC(=O)c1c(O)c2ccccc2[nH]c1=O	-1%	-7%	?	79µM*	82%[59 µM]
CCCC(=O)Nc1nc(C)c(C(C)=O)s1	36%	1%	-16%	4%	19%
Cc1ccc(/C([O-])=C(/C(=S)NCc2ccc3c(c2)OCO3)[n+]2ccc(N(C)C)cc2)c(C)c1	-19%	1%	?	?	50µM*
Cc1cnc(C(=O)Nc2ccccc2-n2cccc2)cn1	5%	45µM*	-11%	?	?
O=C1/C(=C/c2cccnc2)SC(=S)N1CC1CCCO1 (centres undefined)	-16%	2%	-35%	-35%	-20%
COc1cc(C2Nc3cccc4cccc(c34)N2)cc(OC)c1O	?	50µM*	?	?	7.9µM*
CC(=O)C1=C(O)C(=O)N(Cc2ccccc2)C1c1ccco1 (centres undefined)	15%	-5%	?	?	50µM*
CC(=O)NC(=S)NNC(=O)CCc1ccccc1	7%	?	-2%	?	8.9µM*
O=C(O)CNS(=O)(=O)c1ccc2c(c1)C(=O)c1cc(S(=O)(=O)NCC(=O)O)ccc1-2	19%	-10%	-2%	-14%	45µM*
Cc1cccc(NC(=O)/C(C#N)=C\c2cccnc2)c1	-4%	10%	8%	-14%	50µM*
Cc1nccc(-c2cccc(N/N=C(\C#N)C(=O)c3ccccc3)c2)n1	-5%	3%	-28%	?	?
O=C(COC(=O)c1nc(Cl)ccc1Cl)NC1CCCCCC1	31%	·	-21%	-6%	-15%
Nc1nnc(CC(=O)N/N=C/c2cccc(OCCOc3ccccc3)c2)s1	45%	19%	10%	-7%	-12%[59 µM]
CC(C)(C)C(=O)N1CCn2c1nc1ccccc12	-3%	9%	56µM*	-14%	21%
CCCn1c(N)cc(=O)n(C)c1=O	46%	10%	2%	-10%	10%
O=C(COc1ccc(Cl)cc1Cl)NCCSc1ccc(Cl)cc1	70%	-5%	50%	?	28%
COc1ccccc1-n1c(SCC(N)=O)nc2sc3c(c2c1=O)CCC3	-7%	-1%	-28%	-20%	-16%
SMILES	HP1b binding inh	Sfp inh	BAZ2B block	JMJD2A Tudor inh	G9a inh
CC(=O)Nc1ccc(S(=O)(=O)NCCC(=O)OCC(=O)NC(C)c2ccc(Cl)cc2)cc1 (centres undefined)	24%	·	·	-9%	·
Cc1ccc(C(=O)c2oc3ccccc3c2NC(=O)C(C)Oc2ccccc2Cl)cc1 (centres undefined)	35%	·	3%	8%	2%[59 µM]
CCOC(=O)c1c(C)[nH]c(O)c1C=Nc1ccc(Cl)cc1	?	?	-34%	-35%	50µM*
CCCCN(C(=O)C(C)Oc1ccc(Cl)cc1)c1c(N)n(CCCC)c(=O)[nH]c1=O (centres undefined)	10%	·	11%	4%	50µM*
COc1cc([N+](=O)[O-])cc(/C=N/NC(=O)C(C)Nc2cccc3ccccc23)c1O (centres undefined)	-29%	4%	45µM*	?	45µM*
Cc1ccc(NC2c3ncccc3C(=O)N2Cc2cccs2)cc1 (centres undefined)	-10%	-9%	·	14µM*	45µM*
CC(=O)N1CCCc2cc(S(=O)(=O)N3CCCC(C(=O)Nc4ccc(C)cc4C)C3)ccc21 (centres undefined)	31%	20%	-13%	-20%	-5%
CCOc1cc(C(=O)N2CCCC2)cc(OCC)c1OCC	24%	13%	?	2%	-24%[59 µM]
O=C(CCNC(=O)c1ccc(Br)cc1)Nc1cccc(S(=O)(=O)N2CCCCCC2)c1	3%	·	-6%	-28%	?
O=C(Nc1ccc(S(=O)(=O)NCc2ccco2)cc1)C1CCCCC1	16%	-19%	-35%	-18%	45µM*
CC(C)Cn1c(-c2ccco2)n[nH]c1=S	-8%	-17%	?	4µM*	7.1µM*
Cc1ccc(NC(=O)CN2CCN(C(=O)C3CCCO3)CC2)c(C)c1 (centres undefined)	46%	13%	-3%	3%	27%
COc1ccccc1C(=O)Nc1ccc(OCC(=O)N2C(C)CCCC2C)cc1 (centres undefined)	40%	·	8%	-4%	5%[59 µM]
CCN(CC)C(=O)CSc1nc(C)cc(C)n1	45%	4%	1%	2%	·
N#CC1=C(N)N=C(SCc2ccccc2)C(C(N)=O)C12CCCCC2 (centres undefined)	11%	-29%	?	-26%	47%[12.7 µM]
Cc1cc(C)cc(C(=O)NC(CC(N)=O)c2ccc(N3CCC(Br)CC3)c([N+](=O)[O-])c2)c1 (centres undefined)	33%	17%	-37%	-29%	?
O=[N+]([O-])c1cc(Br)c(OCc2nnc(-c3ccccc3)o2)c(Br)c1	-3%	5%	?	-55%	28µM*
Nc1ccc(N=Nc2ccccc2O)c(N)c1	?	·	·	35µM*	·
CCCCNC(=O)CC1Nc2ccccc2NC1=O (centres undefined)	30%	-6%	8%	-24%	-32%
O=C(CN1CCc2ccccc2C1)Nc1ccc(Br)cc1	60%	-8%	-3%	62%	4%[59 µM]
COc1ccc(Cl)cc1C(Nc1cccnc1)c1ccc2cccnc2c1O (centres undefined)	?	-15%	35µM*	35µM*	4µM*
CC(=O)N(C(C)=O)c1nc2nc(C)cc(C)n2n1	-22%	-19%	56µM*	?	?
CCOC(=O)c1c(C)[nH]c(C(=O)OCC(=O)N(CC(C)C)c2c(N)n(Cc3ccccc3)c(=O)[nH]c2=O)c1C	32%	·	1%	-21%	16µM*
